Our source for the outcome and AC50 values is PubChem BioAssay (EPA / NIEHS).

Inconclusive results are not listed. Activity calls are given as the source filed them. Rule for the calls, unless noted: active = hit-call score of the fitted dose curve at least 0.9, where 1 is the maximum; inactive = score below 0.9.

Read-out in test [1]: Macrophage colony-stimulating factor (MCSF), CSF1 (gene 1435)
Nature of the test: BSK_LPS_MCSF: BioMAP Diversity Plus: LPS Assay for Macrophage colony-stimulating factor (MCSF) Biomarker Activity (AID 2283083). Particulars: primary human HUVEC with PBMC; actives raise or lower the signal. The procedure, abridged: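 HUVEC + PBMC co-culture (human primary), 24 h post-dose; M-CSF by ELISA; gain/loss of signal fitted bidirectionally vs DMSO baseline.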

Read-out in test [2]: Tissue Factor, F3 (gene 2152)
Nature of the test: BSK_LPS_TissueFactor: BioMAP Diversity Plus: LPS Assay for Tissue Factor Biomarker Activity (AID 2283084). Particulars: primary human HUVEC with PBMC; actives raise or lower the signal. The method, boiled down:
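HUVEC/PBMC co-culture, LPS-activated; CD142 ELISA read 24 h post-dose; bidirectional curve fit vs DMSO negative control.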

Read-out in test [3]: Tumor necrosis factor (Homo sapiens) (UniProt P01375)
Kind of test: BSK_LPS_TNFa: BioMAP Diversity Plus: LPS Assay for Tumour Necrosis Factor alpha (TNFa) Biomarker Activity (AID 2283085).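 For AC50: TNFa protein level quantified by ELISA in the co-culture.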 Particulars: primary human HUVEC with PBMC; actives raise or lower the signal. The procedure, abridged:
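TNFa was quantified by ELISA in LPS-activated co-cultures of human endothelial cells and PBMC, 24 h post-dosing. Both increases and decreases versus DMSO were fitted.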

Read-out in test [4]: Vascular cell adhesion molecule 1 (VCAM1), VCAM1 (gene 7412)
Kind of test: BSK_LPS_VCAM1: BioMAP Diversity Plus: LPS Assay for Vascular cell adhesion molecule 1 (VCAM1) Biomarker Activity (AID 2283086). Particulars: primary human HUVEC with PBMC; actives raise or lower the signal. The procedure, abridged: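 VCAM-1 quantified by ELISA in an LPS-activated co-culture of human endothelial cells and peripheral blood mononuclear cells, read 24 h post-treatment. Fitted in both directions versus DMSO; parallel SRB staining flags overt cytotoxicity.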

Read-out in another test: CD38, CD38 (gene 952)
Kind of test: BSK_SAg_CD38: BioMAP Diversity Plus: SAg Assay for CD38 Biomarker Activity (AID 2283087). Particulars: primary human HUVEC with PBMC; actives raise or lower the signal. The procedure, abridged:
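CD38 quantified by ELISA (fluorescence) in a superantigen-activated endothelial cell–PBMC co-culture at 24 h post-dose. Activity fitted in both directions relative to DMSO; parallel SRB and Alamar Blue cytotoxicity read-outs.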

Read-out in a further test: CD40, CD40 (gene 958)
Nature of the test: BSK_SAg_CD40: BioMAP Diversity Plus: SAg Assay for CD40 Biomarker Activity (AID 2283088). The note with it: primary human HUVEC with PBMC; actives raise or lower the signal. The procedure, abridged: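 HUVEC/PBMC co-culture, 24 h post-dose; CD40 by ELISA, fluorescence intensity; bidirectional fit vs DMSO negative control.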

Read-out in the next test: CD69, CD69 (gene 969)
Nature of the test: BSK_SAg_CD69: BioMAP Diversity Plus: SAg Assay for CD69 Biomarker Activity (AID 2283089).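 For AC50: cell surface CD69 protein quantified by ELISA with fluorescence detection.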 The note with it: primary human HUVEC with PBMC; actives raise or lower the signal. The procedure, abridged:
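Endothelial/PBMC co-culture; chemical added; 24 h incubation; CD69 ELISA with fluorescence detection; bidirectional fit vs DMSO.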

Read-out in test [5]: Monocyte Chemoattractant Protein-1 (MCP1), CCL2 (gene 6347)
Nature of the test: BSK_SAg_MCP1: BioMAP Diversity Plus: SAg Assay for Monocyte Chemoattractant Protein-1 (MCP1) Biomarker Activity (AID 2283090). Particulars: primary human HUVEC with PBMC; actives raise or lower the signal. The method, boiled down:
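Values derive from bidirectional fitting of ELISA-measured MCP1 against DMSO controls. Readings were taken 24 h after dosing human vascular endothelial cells co-cultured with peripheral blood mononuclear cells under superantigen stimulation.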

Read-out in test [6]: E-selectin (Homo sapiens) (UniProt P16581)
Nature of the test: BSK_SAg_Eselectin: BioMAP Diversity Plus: SAg Assay for Eselectin Biomarker Activity (AID 2283091). The note with it: primary human HUVEC with PBMC; actives raise or lower the signal. The procedure, abridged:
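E-selectin ELISA readout at 24 h post-dosing in human umbilical vein endothelial cell/PBMC co-culture; gain or loss of signal fitted relative to DMSO baseline.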

Read-out in test [7]: Monokine induced gamma interferon (MIG), CXCL9 (gene 4283)
Kind of test: BSK_SAg_MIG: BioMAP Diversity Plus: SAg Assay for Monokine induced gamma interferon (MIG) Biomarker Activity (AID 2283092). The note with it: primary human HUVEC with PBMC; actives raise or lower the signal. The method, boiled down: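 Measures CXCL9 protein by ELISA in a human vascular primary-cell co-culture (umbilical vein endothelium with PBMC) 24 h after chemical addition. Activity is scored up or down from the DMSO control.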

The nature of test [8]: BSK_SAg_PBMCCytotoxicity: PBMC Cytotoxicity Assessment in the BioMAP Diversity Plus: SAg Assay (AID 2283093).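 For AC50: PBMC superantigen activated with SEB plus TSST-1 one hour after compound addition.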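 Note: fitted both ways against DMSO so a hit may be loss or gain of signal.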 The note with it: primary human HUVEC with PBMC. The procedure, abridged: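 PBMC viability by Alamar Blue reduction, fluorescence read at 546/580 nm after 6 h dye exposure. Cells were dosed 1 h before SEB plus TSST-1 activation (20 ng/mL final each), then held 90 h; endothelial/PBMC human co-culture.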

Read-out in test [9]: Interleukin-8 (IL8), CXCL8 (gene 3576)
Kind of test: BSK_SAg_IL8: BioMAP Diversity Plus: SAg Assay for Interleukin-8 (IL8) Biomarker Activity (AID 2283094). Particulars: primary human HUVEC with PBMC; actives raise or lower the signal. The procedure, abridged: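 ELISA readout of IL-8 from a superantigen-activated endothelial/PBMC primary human co-culture, taken 24 h post-dosing and fitted in both directions against DMSO; parallel SRB total-protein staining flags overt cytotoxicity.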

Test [10] is described as follows: BSK_SAg_Proliferation: Cell Proliferation Assessment in the BioMAP Diversity Plus: SAg Assay (AID 2283095).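 Note: relative cell number as total protein by SRB absorbance in sub-confluent culture.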 The note with it: primary human HUVEC with PBMC. The procedure, abridged: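 Relative cell number in the endothelial cell/PBMC co-culture was quantified at 96 h by SRB staining (0.1% SRB, 10% TCA fixation, read at 560 nm). Curves were fitted in both directions relative to DMSO baseline.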

The nature of test [11]: BSK_SAg_SRB: Viability Assessment in the BioMAP Diversity Plus: SAg Assay (AID 2283096).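 Note: cells read one day after compound addition; hits may be either gain or loss of signal compared with DMSO.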 The note with it: primary human HUVEC with PBMC. The method, boiled down:
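Compounds were added to a human vascular co-culture of umbilical vein endothelium and PBMC. After 24 h, parallel cultures were fixed with 10% TCA, stained with 0.1% sulforhodamine B and read at 560 nm. Gain or loss of signal was fitted relative to DMSO.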

Test [12] has as its target human CYP1A1, CYP1A1 (gene 1543) (UniProt P04798). Kind of test: NVS_ADME_hCYP1A1: NovaScreen (NVS) CYP450-related Enzyme Activity (ADME) Assay for human CYP1A1 (AID 2283100; active = hit-call score of the fitted dose curve at least 0.9, where 1 is the maximum). The method, boiled down:
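Read-out: fluorescence intensity from enzymatic turnover of substrate by recombinant CYP1A1, loss of signal indicating inhibition. Incubation 1 h post-dose. Primary single-point 10 uM in duplicate; actives rerun singly with top concentration 20 uM.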

Test [13] deals with human CYP2B6, CYP2B6 (gene 1555) (UniProt P20813). Kind of test: NVS_ADME_hCYP2B6: NovaScreen (NVS) CYP450-related Enzyme Activity (ADME) Assay for human CYP2B6 (AID 2283101; active = hit-call score of the fitted dose curve at least 0.9, where 1 is the maximum). The procedure, abridged:
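Recombinant protein, specific fluorescent substrate, read at 1 h post-dosing. Primary: single 10 uM, duplicate; follow-up: concentration series. Activity = signal loss vs acetonitrile baseline, with positive and negative controls on every plate.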

In test [14] the target is human CYP1A2, CYP1A2 (gene 1544) (UniProt P05177). Nature of the test: NVS_ADME_hCYP1A2: NovaScreen (NVS) CYP450-related Enzyme Activity (ADME) Assay for human CYP1A2 (AID 2283102; active = hit-call score of the fitted dose curve at least 0.9, where 1 is the maximum;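 note: potency for inhibition since loss of fluorescence marks reduced CYP1A2 activity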). The method, boiled down:
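Fluorescence-intensity enzyme activity read-out, taken 0.5 h post-dosing, using insect-cell-derived recombinant CYP1A2 and specific fluorescent substrate. Acetonitrile served as negative control/baseline. Single-concentration duplicate screen at 10 uM, then concentration-response follow-up.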

Test [15] addresses human CYP2D6, CYP2D6 (gene 1565) (UniProt P10635). Nature of the test: NVS_ADME_hCYP2D6: NovaScreen (NVS) CYP450-related Enzyme Activity (ADME) Assay for human CYP2D6 (AID 2283107; active = hit-call score of the fitted dose curve at least 0.9, where 1 is the maximum). The procedure, abridged: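 Fluorescence intensity read 1 h post-dosing; insect-cell-expressed recombinant protein with fluorogenic substrate, no cells. Activity is scored as signal loss relative to acetonitrile baseline, first at a single 10 uM concentration in duplicate, then as concentration series for confirmed actives.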

Chain of Tumor necrosis factor (Homo sapiens) (P01375 whole entry, looked up): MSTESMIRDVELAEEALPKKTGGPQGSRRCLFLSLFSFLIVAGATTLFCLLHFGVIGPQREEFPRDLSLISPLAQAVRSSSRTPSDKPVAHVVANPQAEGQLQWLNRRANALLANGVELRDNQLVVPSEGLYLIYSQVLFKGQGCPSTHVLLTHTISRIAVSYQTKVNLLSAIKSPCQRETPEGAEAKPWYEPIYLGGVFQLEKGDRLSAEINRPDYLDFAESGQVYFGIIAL
Chain of E-selectin (Homo sapiens) (P16581 whole entry, looked up): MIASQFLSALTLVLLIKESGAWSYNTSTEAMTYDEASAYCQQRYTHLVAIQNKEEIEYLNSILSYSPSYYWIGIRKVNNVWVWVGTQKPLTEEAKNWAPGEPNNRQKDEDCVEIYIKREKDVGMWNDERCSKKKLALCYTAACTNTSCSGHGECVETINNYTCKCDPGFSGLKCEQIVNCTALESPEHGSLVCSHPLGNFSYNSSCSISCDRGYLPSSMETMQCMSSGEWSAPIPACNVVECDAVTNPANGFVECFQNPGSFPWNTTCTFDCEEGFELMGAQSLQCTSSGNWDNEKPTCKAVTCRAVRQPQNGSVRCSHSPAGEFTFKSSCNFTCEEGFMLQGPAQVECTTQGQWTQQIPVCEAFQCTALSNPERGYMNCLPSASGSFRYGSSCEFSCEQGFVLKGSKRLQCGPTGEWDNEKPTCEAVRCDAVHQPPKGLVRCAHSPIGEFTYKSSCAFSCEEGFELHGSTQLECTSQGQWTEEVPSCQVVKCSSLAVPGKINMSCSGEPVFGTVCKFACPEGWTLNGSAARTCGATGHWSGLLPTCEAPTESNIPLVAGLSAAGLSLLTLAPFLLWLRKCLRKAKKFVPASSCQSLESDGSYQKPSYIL
Chain of human CYP2B6, CYP2B6 (gene 1555) (P20813 whole entry, looked up): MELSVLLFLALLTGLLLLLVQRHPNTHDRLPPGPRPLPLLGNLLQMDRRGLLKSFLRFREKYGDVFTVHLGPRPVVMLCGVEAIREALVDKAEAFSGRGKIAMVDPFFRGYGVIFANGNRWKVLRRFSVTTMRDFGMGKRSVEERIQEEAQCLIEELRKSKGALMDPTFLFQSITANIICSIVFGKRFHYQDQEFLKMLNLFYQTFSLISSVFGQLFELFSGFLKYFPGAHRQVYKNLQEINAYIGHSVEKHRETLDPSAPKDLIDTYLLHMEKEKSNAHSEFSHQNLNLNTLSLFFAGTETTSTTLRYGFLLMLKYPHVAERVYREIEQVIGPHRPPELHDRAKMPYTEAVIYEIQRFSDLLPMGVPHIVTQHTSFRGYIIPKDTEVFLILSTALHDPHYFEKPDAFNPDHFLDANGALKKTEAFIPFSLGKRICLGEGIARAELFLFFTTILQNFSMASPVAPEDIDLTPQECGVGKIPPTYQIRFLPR
Chain of human CYP1A2, CYP1A2 (gene 1544) (P05177 whole entry, looked up): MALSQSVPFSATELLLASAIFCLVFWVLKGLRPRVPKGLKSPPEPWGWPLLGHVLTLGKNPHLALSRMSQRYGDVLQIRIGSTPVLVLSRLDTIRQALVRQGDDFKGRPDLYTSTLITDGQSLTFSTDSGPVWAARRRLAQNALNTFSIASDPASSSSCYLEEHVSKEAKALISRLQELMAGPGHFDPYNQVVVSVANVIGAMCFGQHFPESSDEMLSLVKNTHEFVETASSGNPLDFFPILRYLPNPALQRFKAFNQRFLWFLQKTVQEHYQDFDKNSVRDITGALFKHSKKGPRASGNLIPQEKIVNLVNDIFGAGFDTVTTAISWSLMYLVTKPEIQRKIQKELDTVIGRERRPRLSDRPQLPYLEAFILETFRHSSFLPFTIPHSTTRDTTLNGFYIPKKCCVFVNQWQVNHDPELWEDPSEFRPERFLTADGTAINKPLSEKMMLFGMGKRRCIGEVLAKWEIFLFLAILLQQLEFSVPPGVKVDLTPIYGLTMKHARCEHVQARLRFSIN
Chain of human CYP2D6, CYP2D6 (gene 1565) (P10635 whole entry, looked up): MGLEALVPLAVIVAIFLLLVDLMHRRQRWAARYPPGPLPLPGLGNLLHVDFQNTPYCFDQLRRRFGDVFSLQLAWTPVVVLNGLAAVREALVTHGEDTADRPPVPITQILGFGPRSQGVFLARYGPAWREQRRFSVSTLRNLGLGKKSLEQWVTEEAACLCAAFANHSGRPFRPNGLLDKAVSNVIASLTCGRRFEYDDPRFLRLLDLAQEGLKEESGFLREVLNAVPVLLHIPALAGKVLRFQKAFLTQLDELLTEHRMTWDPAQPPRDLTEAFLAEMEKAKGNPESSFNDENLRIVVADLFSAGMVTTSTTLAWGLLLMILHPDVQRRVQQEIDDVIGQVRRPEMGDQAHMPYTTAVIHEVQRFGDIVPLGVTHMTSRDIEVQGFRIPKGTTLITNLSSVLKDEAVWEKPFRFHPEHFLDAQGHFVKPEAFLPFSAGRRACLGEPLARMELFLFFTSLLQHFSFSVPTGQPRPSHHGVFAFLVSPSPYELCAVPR
Chain of human CYP1A1, CYP1A1 (gene 1543) (P04798 whole entry, looked up): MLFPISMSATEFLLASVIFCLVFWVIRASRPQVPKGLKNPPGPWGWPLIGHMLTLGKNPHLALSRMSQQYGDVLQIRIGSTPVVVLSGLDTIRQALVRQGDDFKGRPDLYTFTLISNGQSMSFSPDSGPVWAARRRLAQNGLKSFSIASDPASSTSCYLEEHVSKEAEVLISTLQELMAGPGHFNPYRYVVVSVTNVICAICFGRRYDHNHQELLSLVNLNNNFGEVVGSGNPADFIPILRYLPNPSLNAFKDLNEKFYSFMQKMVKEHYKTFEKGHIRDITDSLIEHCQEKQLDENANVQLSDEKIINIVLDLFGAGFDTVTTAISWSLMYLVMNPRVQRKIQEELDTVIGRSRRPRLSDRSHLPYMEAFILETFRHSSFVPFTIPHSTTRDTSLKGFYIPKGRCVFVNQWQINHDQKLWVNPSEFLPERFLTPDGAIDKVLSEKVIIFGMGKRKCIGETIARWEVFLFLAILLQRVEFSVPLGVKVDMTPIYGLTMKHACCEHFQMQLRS

In the case of `O=C(O)c1ccc2c(c1)nc(C(=O)NC1CCN(C3CC3)CC1)n2Cc1cc(-c2ccc(Cl)s2)on1`, the outcome is “inactive” in [1]; “inactive” in [2]; “inactive” in test [3]; “inactive” in test [4]; “inactive” with CD38, CD38 (gene 952); “inactive” with CD40, CD40 (gene 958). Also, the outcome with CD69, CD69 (gene 969) was “inactive”; in test [5], “inactive”; in test [6], “inactive”; in test [7] it was “inactive”; in test [8], “inactive”; in test [9], “inactive”. In addition, the outcome in test [10] and in test [11] was inactive.
For `C[C@@H](Oc1ccc(CNC(=O)c2cccnc2Oc2ccc3c(c2)OCO3)c(F)c1)C(=O)O`, the outcome in [1] was “inactive”; in test [2] it was “inactive”; in test [4], “inactive”; with CD38, CD38 (gene 952) it was “inactive”; with CD40, CD40 (gene 958) it was “inactive”; with CD69, CD69 (gene 969), “inactive”. Further, the result in test [5], in test [6], in test [7], in test [8], in test [9] and in test [11] was inactive. In test [3], the concentration at half-maximal activity (AC50) (usually the concentration at which the activity in the assay is half-maximal) is 2.29 µM (active).
As for `O=C(NO)C1(NS(=O)(=O)c2ccc(Oc3ccc(F)cc3)cc2)CCOCC1`, the outcome in test [1] is “inactive”; in test [2] it was “inactive”; in test [4], “inactive”; with CD38, CD38 (gene 952), “inactive”; in the test with CD40, CD40 (gene 958) it was “inactive”; with CD69, CD69 (gene 969), “inactive”. In addition, the outcome in [5], in [6], in [7], in [8], in test [9] and in test [10] was inactive. Besides, in test [11], the outcome was inactive. The AC50 in test [3] was 3.97 µM (active).
With `O=C(O)c1cccc(C(=O)O)c1`, the outcome in test [1] is “inactive”; in [2], “inactive”; in test [3], “inactive”; in [4], “inactive”; with CD38, CD38 (gene 952), “inactive”; in the test with CD40, CD40 (gene 958) it was “inactive”. For the same compound, the outcome with CD69, CD69 (gene 969) was “inactive”; in [5] it was “inactive”; in test [6], “inactive”; in test [7], “inactive”; in [8], “inactive”; in [9], “inactive”. Further, in test [11], the result was inactive.
Consider `CCCCCCCCCCCCCCCCOS(=O)(=O)O`, for which the outcome in test [1] was “inactive”; in test [2], “inactive”; in [3], “inactive”; in test [4], “inactive”; in the test with CD40, CD40 (gene 958), “inactive”; with CD69, CD69 (gene 969), “inactive”. For the same compound, the result in test [5], in test [6], in test [7], in test [8], in test [9] and in [11] was inactive. Moreover, the AC50 with CD38, CD38 (gene 952) was 5.57 µM (active).
As for `OCCNCCO`, the outcome in [1] is “inactive”; in [2], “inactive”; in test [3], “inactive”; in test [4], “inactive”; in the test with CD38, CD38 (gene 952) it was “inactive”; with CD40, CD40 (gene 958) it was “inactive”. Further, the outcome with CD69, CD69 (gene 969) was “inactive”; in [5] it was “inactive”; in [6] it was “inactive”; in [7] it was “inactive”; in test [8] it was “inactive”; in [9], “inactive”. Further, the outcome in test [10] and in test [11] was inactive.
On to `C=CCc1cc(S(=O)(=O)c2ccc(O)c(CC=C)c2)ccc1O`, for which the half-maximal activity concentration (AC50) is 28.6 µM (active) in [1]; 32.7 µM (active) in [2]; 29.8 µM (active) in test [3]; 30 µM (active) in test [4]; 14.5 µM (active) with CD38, CD38 (gene 952); 11.6 µM (active) with CD40, CD40 (gene 958). Also, the concentration at half-maximal activity (AC50) with CD69, CD69 (gene 969) was 24.3 µM (active); in test [5], 15.1 µM (active); in test [6], 13.8 µM (active); in test [7], 34.8 µM (active); in test [8], 36.8 µM (active); in test [9], 11.4 µM (active). The concentration at half-maximal activity (AC50) in test [10] is 17.1 µM (active); in test [11], 19.2 µM (active); in test [12] it was 2.32 µM (active); in [13], 2.77 µM (active); in test [14], 3.26 µM (active); in test [15], 0.567 µM (active).
Regarding `CCCCC(CC)C(=O)OCCOCCOCCOC(=O)C(CC)CCCC` (configuration not stated), the outcome was “inactive” in [1]; “inactive” in test [2]; “inactive” in test [3]; “inactive” in test [4]; “inactive” with CD38, CD38 (gene 952); “inactive” with CD40, CD40 (gene 958). In addition, the outcome in the test with CD69, CD69 (gene 969) was “inactive”; in [5], “inactive”; in [6] it was “inactive”; in [7] it was “inactive”; in test [8] it was “inactive”; in [9] it was “inactive”. The result in test [11] was inactive.
